High-throughput results as filed in PubChem.
Shown are actives, neighbours in structure and some others; about 1.2% of the full set was active somewhere.
GC-A act = GC-A (human) enzyme activation; HEK293 GC-A cells, cGMP TR-FRET, EC30 ANP; 0% at EC30 ANP, 100% saturating ANP; activation, % at 10 µM; 370,000 compounds, 0.14% hits; in the data active means activation above about 40%
MsrA inh = bovine MsrA inhibition; inhibition, % at 15.5 µM; 360,000 compounds, 0.75% hits; purified bovine MsrA, absorbance read-out; in the data active means inhibition above about 4.5%;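 further: 0% = vehicle wells with enzyme and 100% = reference inhibitor wells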
bovine MsrA act = bovine methionine sulfoxide reductase A activation; AID 602163; purified bovine MsrA, absorbance read-out; 360,000 compounds, 0.3% hits; activation, % at 10.6 µM; in the data active means activation above about 7.5%;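 further: 0% = vehicle and 100% = reference activator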
NPR2 activator = GC-B (human) receptor activation | P20594 | HEK293-GC-B cells, CNP EC30, cGMP TR-FRET; 0% at EC30 CNP, 100% saturating CNP | activation, % at 10 µM | 370,000 compounds, 0.11% hits;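 active means activation at 10 µM reaching about 35% in either raw or pattern-adjusted values, limit read from the data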
Target sequence (P20594 whole entry, looked up): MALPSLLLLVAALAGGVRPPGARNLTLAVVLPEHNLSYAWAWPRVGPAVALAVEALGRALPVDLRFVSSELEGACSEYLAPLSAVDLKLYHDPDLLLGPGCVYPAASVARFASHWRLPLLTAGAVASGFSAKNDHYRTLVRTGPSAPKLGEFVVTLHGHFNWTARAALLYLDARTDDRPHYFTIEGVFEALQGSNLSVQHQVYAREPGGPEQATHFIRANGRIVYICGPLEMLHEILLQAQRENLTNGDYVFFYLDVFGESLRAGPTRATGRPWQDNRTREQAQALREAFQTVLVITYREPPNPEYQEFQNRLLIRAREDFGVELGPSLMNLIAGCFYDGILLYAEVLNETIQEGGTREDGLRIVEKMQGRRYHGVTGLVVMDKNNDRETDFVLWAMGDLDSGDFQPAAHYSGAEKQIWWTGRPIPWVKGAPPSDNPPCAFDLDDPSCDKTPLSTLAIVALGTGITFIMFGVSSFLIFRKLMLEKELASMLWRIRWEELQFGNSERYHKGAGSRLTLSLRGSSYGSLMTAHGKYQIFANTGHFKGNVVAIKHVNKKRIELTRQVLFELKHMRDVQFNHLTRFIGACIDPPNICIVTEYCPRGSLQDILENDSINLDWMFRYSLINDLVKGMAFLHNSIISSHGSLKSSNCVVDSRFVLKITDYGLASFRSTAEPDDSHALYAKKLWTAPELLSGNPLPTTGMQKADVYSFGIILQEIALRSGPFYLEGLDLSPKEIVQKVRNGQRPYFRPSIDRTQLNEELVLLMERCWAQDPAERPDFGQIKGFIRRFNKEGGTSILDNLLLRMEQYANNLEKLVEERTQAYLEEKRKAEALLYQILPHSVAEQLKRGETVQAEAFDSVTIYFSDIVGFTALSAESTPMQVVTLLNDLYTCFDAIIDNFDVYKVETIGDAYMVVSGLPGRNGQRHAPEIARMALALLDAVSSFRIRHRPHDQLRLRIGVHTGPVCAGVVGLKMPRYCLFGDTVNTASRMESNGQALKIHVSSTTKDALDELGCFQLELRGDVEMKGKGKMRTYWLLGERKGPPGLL
The depositor's hits bear a star; . = no result given.

SMILES | GC-A act | MsrA inh | bovine MsrA act | NPR2 activator
O=c1c(Cl)cc(Cl)nn1-c1ccccc1 | 47* | 2 | -5 | 1
O=C(NCCS(=O)(=O)N1CCN(c2ccccc2F)CC1)c1ccc(F)c(F)c1 | 0 | -1 | 0 | 64*
CC[C@@]1(O)C(=O)OCc2c1cc1n(c2=O)Cc2cc3c(CN(C)C)c(O)ccc3nc2-1 | 53* | 2 | -8 | 14
Nc1ccccc1SC(CC(=O)c1ccccc1)c1cccc([N+](=O)[O-])c1 (configuration not stated) | -1 | 1 | 8.1* | 0
COc1cc(-c2nc3cnccn3c2Nc2ccc(C(C)C)cc2)ccc1O | 55* | 2 | -4 | 1
CN1CCN(C(=O)Nc2cccc(-c3ccccc3)c2)CC1 | 3 | 4.6* | -5 | -3
COc1ccc(CNC(=O)C2CCCN(c3nc4ccccc4o3)C2)cc1 (configuration not stated) | 1 | . | . | 11
CC(=O)Nc1ccc(Nc2nc(C)c([N+](=O)[O-])c(Nc3ccc(NC(C)=O)cc3)n2)cc1 | 33 | 1 | -4 | 38*
Cc1ccn2c(Nc3ccc4c(c3)OCO4)c(-c3ccc(O)cc3)nc2c1 | 47* | 1 | -2 | 16
O=[N+]([O-])c1cc(/C=N/NC(=S)Nc2ccccc2Cl)ccc1Cl | 58* | 2 | -3 | -5
Cc1cc(NC(=O)CSc2nc3c([nH]c4ccccc43)c(=O)n2-c2ccccc2F)no1 | 73* | 1 | -2 | -2
COc1cccc(N2CCN(C(=S)Nc3ccccc3OC)CC2)c1 | 4 | 2 | -2 | 0
COc1ccc(OC)c(N(CC(=O)NCc2ccccc2)S(=O)(=O)c2ccc(OC)c(OC)c2)c1 | -9 | 0 | -2 | 0
COc1ccccc1NC(=S)N/N=C1\CC(C)(C)Oc2ccc(O)cc21 | 42* | 3 | -6 | 1
O=C(Nc1ccccc1)Nc1ccccn1 | 6 | -1 | -2 | 8
O=C(CCn1nnc2ccccc21)N1CCN(c2cccc(C(F)(F)F)c2)CC1 | -12 | . | . | -10
N#Cc1ccc(-c2nc3ccc(Br)cn3c2Cc2ccccc2)cc1 | 29 | 0 | -1 | 35*
COc1cc(-c2nc3cnccn3c2Nc2ccccc2)ccc1O | -4 | 3 | -2 | -16
O=C(c1ccccc1OCc1ccccc1)N(Cc1ccccn1)CC1CCCO1 (configuration not stated) | -7 | . | . | -1
Cc1cc(NC(=O)Cc2cn(C)c3ccccc23)ccc1Oc1cccnc1 | 3 | 1 | . | -1
O=C(c1cnn2c(-c3ccccc3)cc(-c3ccccc3)nc12)N1CCN(Cc2ccccc2)CC1 | 30 | 0 | -1 | 35*
COC(=O)C1CN(C2CC2)CCS(=O)(=O)N1Cc1cn(Cc2ccc(F)cc2)nn1 (configuration not stated) | 3 | . | . | 3
NC(=O)c1nn2c(C(F)(F)F)cc(-c3ccccc3)nc2c1Br | 15 | 4.6* | -8 | 15
CCCCOc1ccc(C(=O)NC2CCCCN(Cc3ccc(C)cc3)C2=O)cc1 (configuration not stated) | 5 | . | . | 3
COc1cc(-c2cc(NC(C)=O)c3ncc(-c4ccc(C(C)=O)cc4)n3c2)cc(OC)c1OC | 46* | 1 | -2 | 46*
SMILES | GC-A act | MsrA inh | bovine MsrA act | NPR2 activator
c1ccc(CSC2=NCCCN2)cc1 | 0 | 1 | -1 | -4
O=C(N/N=C/c1ccc([N+](=O)[O-])s1)c1ccccc1 | 3 | 2 | 6 | -1
COC(=O)C1CCC(CNC(=O)C(Cc2ccc3c(c2)OCO3)NC(C)=O)CC1 (configuration not stated) | 0 | . | . | 1
CN(CCOC(=O)c1cc2ccccc2o1)C1CN(Cc2cn(Cc3ccc([N+](=O)[O-])cc3)nn2)S(=O)(=O)C1 (configuration not stated) | 0 | . | . | -2
Cc1ccsc1/C=C(\C(=O)c1ccc(OC(C)C)cc1)c1nc2ccccc2o1 | 3 | 4.6* | -13 | 1
O=C(Nc1cccnc1)c1ccc([N+](=O)[O-])s1 | -2 | 2 | 13* | -3
CCc1ccccc1CNC(=O)C1CCC(CNS(=O)(=O)c2cccc3cccnc23)CC1 (configuration not stated) | 1 | . | . | -5
COC(=O)c1ccc2nc(-c3ccc(C)cc3)c(Cc3ccccc3)n2c1 | 27 | 0 | . | 39*
Nc1nnc(CC(=O)N/N=C/c2ccc(-c3ccc(F)cc3)o2)s1 | -4 | 6.1* | -3 | -6
Cc1ccc(NS(=O)(=O)c2ccc(NC(=O)c3cccs3)cc2)cc1 | -1 | 0 | 8.2* | -5
CC(=O)Nc1cc(-c2cccc(N)c2)cn2c(-c3ccc(C(C)=O)cc3)cnc12 | 6 | 1 | -5 | 35*
COc1cc(C(=O)Nc2sc3c(c2C(=O)NCc2ccco2)CCCC3)cc(OC)c1OC | 29 | 0 | -2 | 41*
O=C(NC(=S)Nc1cccc([N+](=O)[O-])c1)c1ccco1 | 0 | 0 | 4 | 3
CCOC(=O)C(N)CSC1CC(=O)N(c2ccc(C(=O)OC)cc2)C1=O (configuration not stated) | 8 | 0 | 11* | 1
COc1ccc(CNC(=S)Nc2cc(OC)ccc2OC)cc1 | 40* | 0 | -3 | 3
COc1ccc(S(=O)(=O)N2CCOCC2)cc1NC(=O)COC(=O)c1[nH]c(C)c(C(C)=O)c1C | 5 | 0 | -7 | 2
O=C1CCC[C@H]2[C@@H](Cc3ccccc3)[C@@H](O)CC[C@]23CCCN13 | -3 | . | . | -3
COc1ccc(C(=O)c2cnc(/N=C/N(C)C)s2)cc1 | 1 | 4 | -11 | -1
COc1ccc(/C=N/NC(=O)c2sc(C)nc2C)cc1 | 1 | 2 | -3 | 2
COC(=O)[C@]12C[C@H](CC(=O)N3CCOCC3)C(=O)N(Cc3ccco3)C1=C[C@H](C1CCCC1)O[C@@H]2C | -7 | . | . | -5
O=C(O)c1cc(O)ccc1N=Nc1ccccc1 | 7 | 4.6* | -2 | 5
C[C@H](CO)N1C[C@H](C)[C@@H](CN(C)S(=O)(=O)c2ccc3c(c2)OCCCO3)OCc2cnnn2CCCC1=O | 2 | -2 | -1 | 0
CN(CCOC(=O)CCCc1ccccc1)C1CN(Cc2cn(Cc3ccccc3F)nn2)S(=O)(=O)C1 (configuration not stated) | -1 | . | . | 6
CC1CCCN(c2nc3nonc3nc2N2CCCC(C)C2)C1 (configuration not stated) | 5 | 4.6* | 1 | -2
Cc1ccc(OCCOc2ccc(Cl)cc2Cl)c([N+](=O)[O-])n1 | 48* | 2 | -2 | 5
SMILES | GC-A act | MsrA inh | bovine MsrA act | NPR2 activator
CC(=O)NC(c1ccc(C(C)C)cc1)c1c(O)ccc2ccccc12 (configuration not stated) | 47* | 2 | -2 | -7
Cc1cccc(/N=C/c2nc(-c3ccccc3Br)oc2O)n1 | 2 | 1 | -7 | -13
Cc1ccc(S(=O)(=O)N(C)[C@H]2C[C@H]3c4[nH]c5c(-c6ccccc6)cccc5c4CCN3C(=O)[C@H]2[C@H](C)O)cc1 | -6 | 1 | . | -5
COC(=O)[C@]12C[C@H](CC(=O)N3CCOCC3)C(=O)N(Cc3ccccc3)C1=C[C@H](C(C)(C)C)O[C@@H]2C | -4 | 0 | . | -9
O=C(O)CCc1ccc(-c2ccc(Br)cc2)o1 | 44* | 0 | -4 | 3
O=C(Nc1ccccc1)/C(=C1\CCCN1)[N+](=O)[O-] | 1 | 3 | -4 | -4
CCc1ccc(Nc2nc(C)cc(C)n2)cc1 | 0 | 0 | -2 | -3
Cc1ccccc1NC(=O)[C@@H]1CC(=O)O[C@@H]1c1ccccc1 | 1 | . | . | 3
CCOC(=O)N1CCN(CCC(=O)c2ccc(Cl)cc2)CC1 | 65* | 0 | -5 | -14
C(=C\c1ccccc1)/CN1CCN(C(c2ccccc2)c2ccccc2)CC1 | -3 | -1 | 0 | -1
